Bioassay records (PubChem)
FXN GAA850 act: FXN promoter activators, primary screen, cell-based, luciferase luminescence, HEK293 lucGAA850; HEK293 lucGAA850 FXN promoter luciferase reporter, 24 h; percent of 10 µM SAHA response; activation, % at 6 µM; actives 0.56% (n = 360,000);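 active = activation above the average of all compounds screened plus 3 SD, cutoff fixed separately per campaign, cut at about 7.5% in these data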;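 also: 0% = DMSO wells and 100% = 10 µM SAHA wells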
SMARCA2 act: SMARCA2 (BRM) function activators, primary screen, cell-based, luminescence, high throughput. MG213 cells, MMTV-luciferase reporter, dexamethasone, overnight. activation, % at 9.1 µM. actives 1% (n = 370,000); in the data active = activation above about 7.8%;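 also: 0% = vehicle wells and 100% = reference activator wells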
GalR3 antagonist: GalR3 antagonists in HEK293 cells, primary screen, cell-based, fluorescence readout; HEK293 GalR3-CNG cAMP membrane potential fluorescence; galR3 body fused to GalR1 C-terminus; AID 651719, 2012; actives 0.44% (n = 360,000); inhibition, % at 3 µM;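 active = inhibition above the screen-wide average plus 3 SD, cut at about 13% in these data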;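 also: forskolin and galanin both at EC90 stimulate the cells; cAMP rise reported by CNG channel membrane potential dye signal; 0% = forskolin plus galanin with DMSO and 100% = forskolin alone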
Target sequence (O60755 1-299 limits assumed): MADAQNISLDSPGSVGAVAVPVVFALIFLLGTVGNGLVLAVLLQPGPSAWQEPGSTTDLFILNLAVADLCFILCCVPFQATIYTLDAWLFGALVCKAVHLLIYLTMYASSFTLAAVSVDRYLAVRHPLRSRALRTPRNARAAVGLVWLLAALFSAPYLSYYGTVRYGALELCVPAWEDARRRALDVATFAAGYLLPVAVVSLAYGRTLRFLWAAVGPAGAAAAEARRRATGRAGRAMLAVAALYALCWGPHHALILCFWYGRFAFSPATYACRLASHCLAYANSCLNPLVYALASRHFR
Gli-Sufu block: Gli-Sufu pathway antagonists, primary screen, luciferase luminescence, Sufu-KO-LIGHT cells, uHTS; Sufu-KO-LIGHT fibroblasts, Gli luciferase reporter luminescence; inhibition, % at 5 µM; actives 0.74% (n = 340,000);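 active = inhibition above about 55%, limit read from the data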;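 also: 0% = DMSO-treated cells and 100% = wells with medium but no cells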
NR2F2 inh: NR2F2 transcriptional activity inhibitors, primary screen, cell-based, luciferase reporter, HEK293T, luminescence. inhibition, % at 8.6 µM. HEK293T NGFI-A luciferase reporter. AID 686940, 2013. COUP transcription factor 2 (Homo sapiens), P24468. actives 0.7% (n = 370,000);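 active = inhibition above a per-plate cutoff, mean inhibition of test wells between control levels plus 3 SD, cut at about 38% in these data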;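 also: cells cotransfected with COUP-TFII expression vector driving the NGFI-A reporter; 0% = median of COUP-TF2 test wells and 100% = reporter-only cells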
Cardio protect: cardioprotection against H2O2-induced cell death, primary screen, uHTS, H9c2 cells, ATPLite luminescence | actives 0.63% (n = 360,000) | protection from H2O2 cell death, % at 20 µM | H9c2 cardiomyocytes, H2O2 injury protection, 2 h;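 active = compounds giving at least 50% protection of heart cells from peroxide-induced death in the single-dose screen, raw or plate-pattern-corrected value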;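 also: 0% = DMSO wells with peroxide and 100% = DMSO wells without peroxide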
Gli antag conf: Gli-SUFU pathway antagonists, confirmation, single concentration, luciferase luminescence, Sufu-KO-LIGHT cells | shares compounds with Gli-Sufu block | Gli luciferase reporter | inhibition, % at 5 µM | actives 40% (n = 2,500) | AID 602428, 2012;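 active = mean inhibition at 5 µM reaching about 45%, limit read from the data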;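 also: plate controls were DMSO-treated cells for no effect and wells lacking cells for full effect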
SufuKO cytotox: cytotoxicity in Sufu-KO-LIGHT cells, confirmation, cytotoxicity control for Gli-SUFU antagonist project, cell-based, ATP luminescence, single concentration; shares compounds with Gli-Sufu block; cytotoxicity, % at 5 µM; actives 32% (n = 2,500); AID 651994, 2013;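 active = mean cytotoxicity at 5 µM above about 25%, limit read from the data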;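 also: cells exposed to compound overnight for roughly 16 to 18 hours; plate controls were DMSO wells with cells for no effect and medium without cells for full effect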
Wnt3a counter: Wnt3a reporter signal inhibition, confirmation, counter-screen for Gli-SUFU antagonist project, Wnt-LIGHT cells, luminescence, single concentration; shares compounds with Gli-Sufu block; Wnt3a-driven luciferase reporter; inhibition, % at 6.25 µM; actives 20% (n = 2,500);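 active = mean inhibition above about 25%, limit read from the data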
An asterisk follows results filed as active. Compounds with a hit are over-represented: about 3.4% of the library has one in this group of screens.

Results for Cc1c(/C=N/NC(=O)c2ccccc2O)c2ccccn2c1C(=O)c1ccc(F)cc1 ?
FXN GAA850 act: 1; SMARCA2 act: 2; GalR3 antagonist: -2; Gli-Sufu block: 79*; NR2F2 inh: 6; Cardio protect: -23; Gli antag conf: 71*; SufuKO cytotox: 1; Wnt3a counter: -128

What do the screens show for `COc1ccc(NC(=S)NNc2ccc([N+](=O)[O-])cc2S(=O)(=O)Nc2ccc(C)cc2C)cc1`?
FXN GAA850 act: 2; SMARCA2 act: -3; GalR3 antagonist: -1; Gli-Sufu block: -11; NR2F2 inh: 5; Cardio protect: -26

Results for Cc1nc2ncccn2c1-c1csc(Nc2ccccc2)n1 ?
FXN GAA850 act: 1; SMARCA2 act: -4; GalR3 antagonist: -2; Gli-Sufu block: 30; NR2F2 inh: -25; Cardio protect: -13

Results for Cc1ccc(C2=CCN(C)C(=O)N2c2ccc([N+](=O)[O-])cc2)cc1 ?
SMARCA2 act: -4; NR2F2 inh: 12

How did CCNC(=S)N(CCN(C)C)Cc1cc2cc(OCC)ccc2[nH]c1=O do in these assays?
FXN GAA850 act: 1; SMARCA2 act: -4; GalR3 antagonist: 2; Gli-Sufu block: 60*; NR2F2 inh: -32; Cardio protect: 20; Gli antag conf: 23; SufuKO cytotox: 12; Wnt3a counter: -8

How did Cc1cccc(N/C=C/c2onc(C)c2[N+](=O)[O-])c1 do in these assays?
FXN GAA850 act: 5; SMARCA2 act: 5; GalR3 antagonist: -5; Gli-Sufu block: 53; NR2F2 inh: -16; Cardio protect: -8; Gli antag conf: -52; SufuKO cytotox: 11; Wnt3a counter: -79

Results for O=C(O)Cn1nnnc1SCC(=O)Nc1ccccc1F ?
FXN GAA850 act: 0; SMARCA2 act: -1; GalR3 antagonist: 0; Gli-Sufu block: 57*; NR2F2 inh: 1; Cardio protect: -4; Gli antag conf: 33; SufuKO cytotox: 0; Wnt3a counter: 9

How did CC[C@H](C)[C@@H](C(=O)NCCCCCCCCCCC(=O)N1CCN(C(=O)OC(C)(C)C)CC1)n1cc(CCCCCNC(=O)OC(C)(C)C)nn1 do in these assays?
FXN GAA850 act: -1; SMARCA2 act: -2; GalR3 antagonist: -5; Gli-Sufu block: 57*; NR2F2 inh: 13; Cardio protect: -14; Gli antag conf: 68*; SufuKO cytotox: 15; Wnt3a counter: 37*

Results for CCC[C@H]1[C@@H](N(C)Cc2ccccc2)CC[C@@]23CCCN2C(=O)CCC[C@@H]13 ?
NR2F2 inh: -18

How did CNC(=O)C(=O)Nc1cc2c3c(c1)CCN3C(=O)CC2 do in these assays?
FXN GAA850 act: 0; SMARCA2 act: 1; GalR3 antagonist: -7; Gli-Sufu block: 96*; NR2F2 inh: -27; Cardio protect: -1; Gli antag conf: 19; SufuKO cytotox: 5; Wnt3a counter: 3

How did CC(=O)N1c2ccc(S(=O)(=O)N3CCC(C(=O)N4CCN(c5cccc(C(F)(F)F)c5)CC4)CC3)cc2CC1C (centres undefined) do in these assays?
FXN GAA850 act: -2; SMARCA2 act: -3; GalR3 antagonist: -4; Gli-Sufu block: 74*; NR2F2 inh: 31; Cardio protect: -11; Gli antag conf: 81*; SufuKO cytotox: 34*; Wnt3a counter: 17

How did Cc1ccc(S(=O)(=O)N2CCCCC2C(=O)NCc2ccco2)cc1 (centres undefined) do in these assays?
FXN GAA850 act: 1; SMARCA2 act: -1; GalR3 antagonist: -5; Gli-Sufu block: 52; NR2F2 inh: 3; Cardio protect: 2; Gli antag conf: 14; SufuKO cytotox: 2; Wnt3a counter: 24

Results for COc1cc(C)c(CN2CCC(n3nccc3NC(=O)C3CCOC3)CC2)cc1C (centres undefined) ?
FXN GAA850 act: 1; SMARCA2 act: 0; GalR3 antagonist: 3; Gli-Sufu block: 59*; NR2F2 inh: 5; Cardio protect: 0; Gli antag conf: 14; SufuKO cytotox: 7; Wnt3a counter: -13

How did Cc1cc(C)c2cc(CN(CC3CCCO3)C(=S)NCc3ccco3)c(=O)[nH]c2c1 (centres undefined) do in these assays?
FXN GAA850 act: 1; SMARCA2 act: 3; GalR3 antagonist: -3; Gli-Sufu block: 9; NR2F2 inh: 35; Cardio protect: -4

What do the screens show for `CCN(CC)c1ccc(/C=N/NC(=S)NC)c(O)c1`?
FXN GAA850 act: 1; SMARCA2 act: 2; GalR3 antagonist: -6; Gli-Sufu block: 84*; NR2F2 inh: -25; Cardio protect: 30; Gli antag conf: 25; SufuKO cytotox: 21; Wnt3a counter: -99

How did Cc1cc(N2CCN(c3ccc(C(F)(F)F)cc3[N+](=O)[O-])CC2)c2ccccc2n1 do in these assays?
FXN GAA850 act: 1; SMARCA2 act: -1; GalR3 antagonist: -13; Gli-Sufu block: 52; NR2F2 inh: 32; Cardio protect: -14; Gli antag conf: 34; SufuKO cytotox: 19; Wnt3a counter: -53

How did Cc1ccc(-c2csc(N3CCN(CCCn4c(C(F)(F)F)nc5ccccc54)CC3)n2)cc1 do in these assays?
FXN GAA850 act: 1; SMARCA2 act: 1; GalR3 antagonist: -1; Gli-Sufu block: 19; NR2F2 inh: 6; Cardio protect: -16

Results for CCC(=O)N1CCN(c2ccccc2NC(=S)NC(=O)c2cccc([N+](=O)[O-])c2)CC1 ?
FXN GAA850 act: 2; SMARCA2 act: 2; GalR3 antagonist: -2; Gli-Sufu block: 10; NR2F2 inh: -16; Cardio protect: 10

What do the screens show for `CCOC(=O)Nc1ccc2c(c1)N(C(=O)CNC)c1ccccc1CC2`?
FXN GAA850 act: -2; SMARCA2 act: -2; GalR3 antagonist: -3; Gli-Sufu block: 51; NR2F2 inh: -8; Cardio protect: 2; Gli antag conf: 8; SufuKO cytotox: -2; Wnt3a counter: -14

How did Cc1ccc(-c2n[nH]c(=O)c3ccccc23)cc1S(=O)(=O)Nc1ccc(F)cc1 do in these assays?
FXN GAA850 act: 2; SMARCA2 act: -3; GalR3 antagonist: 2; Gli-Sufu block: 11; NR2F2 inh: 18; Cardio protect: 46

What do the screens show for `COP(=O)(O)C(COCCC(CC(C)C)NC(=O)OCc1ccccc1[N+](=O)[O-])NC(=O)OCc1ccccc1` (centres undefined)?
NR2F2 inh: -14

Results for C=CCn1c(SCC(=O)NCc2ccc3c(c2)OCO3)nc2scc(-c3ccc(F)cc3)c2c1=O ?
FXN GAA850 act: 3; SMARCA2 act: -1; GalR3 antagonist: -2; Gli-Sufu block: 9; NR2F2 inh: 11; Cardio protect: -3
